Experiment [1] has as its target Cytochrome P450 3A4 (Homo sapiens) (UniProt P08684). Briefly: qHTS Assay for Activators of Cytochrome P450 3A4 (AID 885). Note: nearly all actives have a fitted effect of over 65% in size. Note: potency is the fitted concentration of half-maximal effect. The procedure, abridged: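 Human CYP3A4 dealkylates Luciferin-PPXE to luciferin, which luciferase detection converts to light. Substrate was at its KM (25uM), buffer 200mM KPO4, reaction 60 min at RT.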
Experiment [2] addresses Cytochrome P450 2D6 (Homo sapiens) (UniProt P10635). Briefly: qHTS Assay for Inhibitors and Substrates of Cytochrome P450 2D6 (AID 891). Note: potency is the fitted concentration of half-maximal effect; nearly all actives have a fitted effect of over 60% in size. The method, boiled down: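 Luminescent read-out of luciferin formed by 5 nM human CYP2D6 demethylating 30 uM Luciferin-ME EGE (Km level) over 60 min at room temperature after NADPH regeneration addition. Data normalized to full inhibition by 1.43 uM quinidine.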

Experiment [3] has as its target Cytochrome P450 3A4 (Homo sapiens) (UniProt P08684). Briefly: qHTS Assay for Inhibitors and Substrates of Cytochrome P450 3A4 (AID 884). Note: nearly all actives have a fitted effect of over 50% in size. Note: potency is the fitted concentration of half-maximal effect. The procedure, abridged:
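Luminescent readout of luciferin produced by CYP3A4 (20 nM) dealkylation of Luciferin-PPXE, 25 uM (its KM). NADPH-driven reaction ran 60 min at RT after 10 min compound preincubation; data scaled to 57 uM ketoconazole as 100% inhibition.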
Background: qHTS replaces the single test concentration by a dilution series.

A short description of experiment [4]: Confirmation and Secondary Assay for Modulators of Hemoglobin Beta Chain Splicing at IVS2 654 locus (AID 910).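 Note: per-well total GFP intensity by laser scanning cytometry after 2-day treatment.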 The procedure, abridged:
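HeLa cells stably carrying EGFP interrupted by mutant beta-globin IVS2-654 intron (CMV-driven) were treated with compound for 2 days at 37C; corrected splicing was scored as total peak GFP intensity per well (488 nm excitation, 500-520 nm emission).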

Experiment [5] can be described thus: Confirmation and Secondary Assay for Modulators of Hemoglobin Beta Chain Splicing at IVS2 705 locus (AID 930).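 Note: HeLa cells stably expressing the EGFP-705 splicing reporter; series mostly up to about 46 µM.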 The procedure, abridged:
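Restored EGFP fluorescence after 2-day compound exposure reports splicing correction in IVS2-705 EGFP reporter HeLa cells; positive control was 500 nM splice-blocking PNA oligo. Signal measured as well total peak GFP intensity (488 nm excitation).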

Experiment [6] concerns the target Guanine nucleotide-binding protein G(i) subunit alpha-1 (Homo sapiens) (UniProt P63096). Description: qHTS Assay for Inhibitors of RGS12 GoLoco Motif Activity (Green Fluorophore) (AID 879).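 Note: negative values mean loss of peptide binding seen as reduced polarization.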 The procedure, abridged: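 A drop in FITC polarization marked displacement of the FITC-tagged RGS12 GoLoco peptide (10 nM) from Gαi1 (50 nM). Compounds were incubated 10 min at room temperature in Tris pH 7.5 buffer containing 150 mM NaCl, 0.1 mM GDP and 0.05% NP40; unlabeled peptide titration served as control.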

Experiment [7] has as its target Muscarinic acetylcholine receptor M1 (Rattus norvegicus) (UniProt P08482). Briefly: qHTS Assay for Antagonists of Acetylcholine Muscarinic M1 Receptor: Kinetic Measurement of Intracellular Calcium Response (AID 943).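 Note: Fluo-4 calcium signal as peak divided by basal fluorescence over 4 min; series mostly up to about 35 µM; nearly all actives have a fitted effect of over 75% in size.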 The method, boiled down: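 Antagonism measured as reduction of carbachol-evoked (EC80, 100 nM final) calcium flux in rat M1-CHO cells after 10 min compound exposure. Fluo-4 signal read kinetically; ratio of maximal to basal fluorescence.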

For experiment [8] the target is unchanged. Briefly: qHTS Assay for Antagonists of Acetylcholine Muscarinic M1 Receptor: Measurement of IP-One Response (AID 944). Note: nearly all actives have a fitted effect of over 75% in size. The procedure, abridged:
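IP1 accumulation measured via TR-FRET between d2-IP1 and Eu-cryptate anti-IP1 antibody after carbachol (200 nM, EC80) stimulation for 30 min; rat M1-transfected CHO cells received compound 10 min before agonist.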

The target of experiment [9] is Pyruvate kinase (Leishmania mexicana) (UniProt Q27686). Description: qHTS Validation Assay for Inhibitors of Leishmania Mexicana Pyruvate Kinase (AID 945). The procedure, abridged: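 Purified LmPYK (E451W mutant, 0.2 nM) was incubated 1 h at room temperature with 0.5 mM PEP and 0.1 mM ADP in 50 mM imidazole pH 7.2, 50 mM KCl, 7 mM MgCl2; ATP formed was read by PKLight luminescence, normalized to DMSO wells.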

Experiment [10] deals with Pyruvate kinase PKM (Homo sapiens) (UniProt P14618). Briefly: qHTS Assay for Activators of Human Muscle Pyruvate Kinase (AID 954; active = well fitted curve in the direction sought with a large enough effect, not every such curve was filed as active). The method, boiled down: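 Compound pinned into substrate mix (0.5 mM PEP, 0.1 mM ADP), then 0.1 nM PKM2 added; 1 h, RT. Stop/detection luciferase reagent added, luminescence read. Normalized to no-inhibition and no-enzyme or reference-inhibitor controls.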

Experiment [11] concerns the target Cytochrome P450 2C9 (Homo sapiens) (UniProt P11712). Description: qHTS Assay for Inhibitors and Substrates of Cytochrome P450 2C9 (AID 883). Note: nearly all actives have a fitted effect of over 60% in size. Note: potency is the fitted concentration of half-maximal effect. The method, boiled down: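 Human CYP2C9 (10nM) hydroxylated Luciferin-H (100uM, at its KM) to luciferin in 25mM KPO4. Compound was preincubated 10 min at 37C, then NADPH regeneration started a 60 min reaction at 37C. Luminescence was read after detection reagent, normalized to 57uM sulphaphenazole.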

The nature of experiment [12]: MultiTox-Fluor Cytotoxicity Assay - LYMP1-001 - Dead Cells (AID 946). Note: potency is the fitted concentration of half-maximal effect. The procedure, abridged: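 LYMP1-001 lymphoblastoid cells (2500/well) treated 16 h at 37 C. Dead-cell protease cleavage of bis-AAF-R110 read at Ex/Em 485/520. Normalized to DMSO and 15 uM tetraoctylammonium bromide; AC50 from Hill fits.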
A short description of experiment [13]: Cell Viability - LYMP1-002 - Assay at 16 hr (AID 948). Note: potency is the fitted concentration of half-maximal effect. The procedure, abridged:
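Acute cytotoxicity is scored as a concentration-dependent fall in intracellular ATP in a human lymphoblastoid line (LYMP1-002) after 16 hr compound exposure at 37 C, measured by luciferase luminescence.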

Experiment [14] is described as follows: MultiTox-Fluor Cytotoxicity Assay - LYMP1-002 - Live Cells (AID 955).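 Note: cells exposed to compound for 16 hours.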 The procedure, abridged:
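After 16 h compound exposure at 37 C, live LYMP1-002 lymphoblastoid cells (2500/well) were quantified by cleavage of cell-permeant GF-AFC substrate, read at 405/510 nm after 60 min. Concentration-response fitted with Hill equation for AC50.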

A short description of experiment [15]: MultiTox-Fluor Cytotoxicity Assay - LYMP1-002 - Dead Cells (AID 960). Note: potency is the fitted concentration of half-maximal effect; nearly all actives have a fitted effect of over 60% in size. The method, boiled down:
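Dead-cell fluorescence (Ex/Em 485/520) after 16 h compound exposure at 37 C of LYMP1-002 lymphoblastoid cells in complete medium; AC50 by Hill equation, with data scaled between DMSO and 15 uM tetraoctylammonium bromide.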

Unmarked numbers belong to inactive results. Inconclusive results are not listed. The source made the active and inactive calls. Unless noted, calls come from the whole dose curve; as a rule, active = well fitted curve in the direction sought with a large enough effect; inconclusive = small, poorly fitted or top-dose-only effect, or another doubt; inactive = no such curve, though single readings can be large; an effect the other way counts as inactive or inconclusive.

Cytochrome P450 3A4 (Homo sapiens), sequence (P08684 whole entry, looked up): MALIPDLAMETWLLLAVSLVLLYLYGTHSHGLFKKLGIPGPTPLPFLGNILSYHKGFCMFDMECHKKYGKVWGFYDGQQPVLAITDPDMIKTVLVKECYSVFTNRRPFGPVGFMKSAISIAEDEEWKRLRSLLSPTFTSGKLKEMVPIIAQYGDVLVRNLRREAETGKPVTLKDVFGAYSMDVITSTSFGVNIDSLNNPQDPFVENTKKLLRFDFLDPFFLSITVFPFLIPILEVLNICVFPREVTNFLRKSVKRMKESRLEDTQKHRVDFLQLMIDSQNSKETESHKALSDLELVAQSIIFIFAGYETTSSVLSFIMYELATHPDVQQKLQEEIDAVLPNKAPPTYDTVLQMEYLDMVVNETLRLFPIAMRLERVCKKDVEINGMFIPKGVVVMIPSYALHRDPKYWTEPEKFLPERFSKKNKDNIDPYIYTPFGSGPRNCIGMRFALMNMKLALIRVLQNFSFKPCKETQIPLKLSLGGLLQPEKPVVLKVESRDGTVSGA
Pyruvate kinase PKM (Homo sapiens), sequence (P14618 whole entry, looked up): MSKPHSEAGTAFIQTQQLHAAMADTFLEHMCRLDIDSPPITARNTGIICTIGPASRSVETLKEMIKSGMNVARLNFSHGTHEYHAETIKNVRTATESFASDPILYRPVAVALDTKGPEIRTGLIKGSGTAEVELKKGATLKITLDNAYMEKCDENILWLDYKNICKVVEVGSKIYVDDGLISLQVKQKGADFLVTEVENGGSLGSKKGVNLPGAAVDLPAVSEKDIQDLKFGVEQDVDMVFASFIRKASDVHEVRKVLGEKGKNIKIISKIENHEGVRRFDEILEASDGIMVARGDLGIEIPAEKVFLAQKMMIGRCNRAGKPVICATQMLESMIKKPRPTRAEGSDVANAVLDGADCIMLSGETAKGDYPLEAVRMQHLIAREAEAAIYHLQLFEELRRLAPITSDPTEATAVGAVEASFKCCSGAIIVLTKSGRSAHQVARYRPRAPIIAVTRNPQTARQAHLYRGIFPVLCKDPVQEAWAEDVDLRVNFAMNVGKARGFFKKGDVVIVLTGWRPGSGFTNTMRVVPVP
Muscarinic acetylcholine receptor M1 (Rattus norvegicus), sequence (P08482 whole entry, looked up): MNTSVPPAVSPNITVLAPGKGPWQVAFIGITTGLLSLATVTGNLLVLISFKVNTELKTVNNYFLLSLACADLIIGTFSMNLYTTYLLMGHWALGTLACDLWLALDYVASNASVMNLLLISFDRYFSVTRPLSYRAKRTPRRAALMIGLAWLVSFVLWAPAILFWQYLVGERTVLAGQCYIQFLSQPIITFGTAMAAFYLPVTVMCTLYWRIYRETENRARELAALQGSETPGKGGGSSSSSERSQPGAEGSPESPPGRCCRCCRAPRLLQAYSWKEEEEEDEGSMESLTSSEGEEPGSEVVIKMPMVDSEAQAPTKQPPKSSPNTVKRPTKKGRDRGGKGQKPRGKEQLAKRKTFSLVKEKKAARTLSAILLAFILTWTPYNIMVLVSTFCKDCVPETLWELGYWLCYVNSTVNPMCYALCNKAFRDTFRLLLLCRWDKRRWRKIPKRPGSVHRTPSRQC
Cytochrome P450 2C9 (Homo sapiens), sequence (P11712 whole entry, looked up): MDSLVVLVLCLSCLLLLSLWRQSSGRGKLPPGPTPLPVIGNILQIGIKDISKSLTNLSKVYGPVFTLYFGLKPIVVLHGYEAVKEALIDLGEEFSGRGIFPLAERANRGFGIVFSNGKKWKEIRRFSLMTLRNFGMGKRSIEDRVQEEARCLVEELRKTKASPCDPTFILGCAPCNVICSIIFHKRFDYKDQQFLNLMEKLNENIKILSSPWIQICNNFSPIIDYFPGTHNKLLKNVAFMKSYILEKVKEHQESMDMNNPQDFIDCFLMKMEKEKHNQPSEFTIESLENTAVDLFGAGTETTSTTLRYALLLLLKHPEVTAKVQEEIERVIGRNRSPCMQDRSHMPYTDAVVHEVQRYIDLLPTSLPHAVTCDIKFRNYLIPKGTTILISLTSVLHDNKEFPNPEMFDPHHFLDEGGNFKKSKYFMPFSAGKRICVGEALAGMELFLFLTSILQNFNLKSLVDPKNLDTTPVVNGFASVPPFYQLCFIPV
Guanine nucleotide-binding protein G(i) subunit alpha-1 (Homo sapiens), sequence (P63096 whole entry, looked up): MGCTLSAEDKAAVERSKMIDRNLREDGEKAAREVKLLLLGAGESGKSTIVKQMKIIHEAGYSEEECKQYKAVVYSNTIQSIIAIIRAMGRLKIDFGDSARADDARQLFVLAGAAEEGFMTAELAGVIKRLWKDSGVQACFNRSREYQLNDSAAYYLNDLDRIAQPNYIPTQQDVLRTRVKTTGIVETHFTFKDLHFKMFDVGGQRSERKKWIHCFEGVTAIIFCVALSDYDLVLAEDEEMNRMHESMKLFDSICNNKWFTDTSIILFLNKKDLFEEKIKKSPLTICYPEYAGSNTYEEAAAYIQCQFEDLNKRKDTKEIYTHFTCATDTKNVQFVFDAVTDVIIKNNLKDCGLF
Pyruvate kinase (Leishmania mexicana), sequence (Q27686 2-499 E452W): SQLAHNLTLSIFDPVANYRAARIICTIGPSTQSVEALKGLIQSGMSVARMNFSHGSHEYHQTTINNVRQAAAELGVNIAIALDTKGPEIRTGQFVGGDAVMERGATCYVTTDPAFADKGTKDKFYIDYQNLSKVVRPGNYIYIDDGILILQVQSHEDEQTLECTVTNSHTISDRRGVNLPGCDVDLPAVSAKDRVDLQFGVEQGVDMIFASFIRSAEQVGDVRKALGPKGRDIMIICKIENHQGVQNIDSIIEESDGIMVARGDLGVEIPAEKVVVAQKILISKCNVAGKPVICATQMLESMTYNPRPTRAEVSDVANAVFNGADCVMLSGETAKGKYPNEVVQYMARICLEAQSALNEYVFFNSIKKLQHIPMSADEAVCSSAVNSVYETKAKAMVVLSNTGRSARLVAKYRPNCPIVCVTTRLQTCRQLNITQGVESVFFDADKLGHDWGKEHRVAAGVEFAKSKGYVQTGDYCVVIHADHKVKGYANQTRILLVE
Cytochrome P450 2D6 (Homo sapiens), sequence (P10635 whole entry, looked up): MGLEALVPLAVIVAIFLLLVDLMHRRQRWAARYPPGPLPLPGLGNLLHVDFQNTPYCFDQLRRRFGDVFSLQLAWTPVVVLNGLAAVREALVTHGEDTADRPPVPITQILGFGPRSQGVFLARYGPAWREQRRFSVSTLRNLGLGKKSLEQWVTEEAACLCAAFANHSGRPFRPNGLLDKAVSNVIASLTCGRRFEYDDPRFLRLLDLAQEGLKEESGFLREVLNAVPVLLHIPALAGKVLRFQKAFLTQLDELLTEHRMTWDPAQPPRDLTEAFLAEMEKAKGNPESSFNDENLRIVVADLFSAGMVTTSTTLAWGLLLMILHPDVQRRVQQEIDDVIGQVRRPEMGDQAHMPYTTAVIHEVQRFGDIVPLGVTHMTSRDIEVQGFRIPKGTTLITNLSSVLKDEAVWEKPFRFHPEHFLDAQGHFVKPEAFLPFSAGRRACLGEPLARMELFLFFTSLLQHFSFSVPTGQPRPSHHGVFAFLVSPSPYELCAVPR

On to `CCSc1ccc2c(c1)N(CCCN1CCN(C)CC1)c1ccccc1S2`, for which, in experiment [1], the Potency result is “inactive”. Further, the Potency in experiment [2] was 2.51 µM (active).
On to `NCC(O)CC(=O)O` (stereo not given), for which the Potency result in experiment [3], in experiment [4] and in experiment [5] was “inactive” throughout.
In the case of `Cc1cc(C)c(NC(=O)C[C@H](CC(=O)O)c2cccc3ccccc23)c(C(=O)N2CCC3(CCCC3)CC2)c1`, the compound was called inactive in experiment [6], in experiment [7], in experiment [8], in experiment [9] and in experiment [10]. Moreover, in experiment [1], the Potency result was “inactive”.
Turning to `CCCc1nc(C(C)(C)O)c(C(=O)OCc2oc(=O)oc2C)n1Cc1ccc(-c2ccccc2-c2nn[nH]n2)cc1`, the Potency entry in [1], in experiment [4] and in [5] was “inactive” in each case.
As for `O=C(O)Cc1nn(Cc2ccc(Br)cc2F)c(=O)c2ccccc12`, in experiment [11], the Potency result was “inactive”.
In the case of `CCOC(=O)C1=C(COCCN)NC(C)=C(C(=O)OC)C1c1ccccc1Cl` (stereo not given), the Potency result in experiment [4] and in [5] was “inactive” in each case.
On to `O=C(O)[C@H]1CN(C/C=C/P(=O)(O)O)CCN1`, for which the Potency result in experiment [3] was “inactive”.
Consider `CC(=O)[C@H]1CC[C@H]2[C@@H]3C=CC4=CC(=O)CC[C@@]4(C)[C@H]3CC[C@]12C`, for which the Potency result in [3] is “inactive”. Besides, in experiment [1], the Potency was 7.94 µM (active).
With `C=CC(C)(O)CC/C=C(\C)CCC=C(C)C` (stereo not given), the Potency entry in [3], in [4] and in [5] was “inactive” in each case.
With `O=C(O)CCC(=O)c1ccc(-c2ccccc2)cc1`, the Potency result in [4] and in [5] was “inactive” throughout.
`C[C@@](Cc1ccc(O)c(O)c1)(NN)C(=O)O`: the outcome in [6], in [9] and in [10] was inactive. Moreover, the Potency result in experiment [1] is “inactive”.
With `O=C(CCCCCCCCCCCCC1CCCC1)Nc1ccc(S(=O)(=O)c2ccc(NC(=O)CCCCCCCCCCCCC3CCCC3)cc2)cc1`, the Potency result in experiment [1], in [4] and in experiment [5] was “inactive” throughout.
`CC1CCCC(C)N1NC(=O)c1ccc(Cl)c(S(N)(=O)=O)c1` (stereo not given): the Potency entry in [3], in experiment [4] and in experiment [5] was “inactive” in each case.
With `C=C1C(CCl)(CCl)C2(Cl)C(Cl)C(Cl)C1(Cl)C2(Cl)Cl` (stereo not given), the Potency in experiment [3] was 5.01 µM (active); in experiment [12], 50.1 µM (active); in experiment [13], 50.1 µM (active); in [15], 31.6 µM (active). The Potency entry in [1] and in experiment [14] was “inactive” each time.
In the case of `O=C(O)Cc1cc(I)c(Oc2ccc(O)c(I)c2)c(I)c1`, in experiment [11], the Potency is 5.01 µM (active).
For the compound `CC(=O)N=c1sc(S(N)(=O)=O)nn1C`, the Potency entry in experiment [3], in experiment [4] and in experiment [5] was “inactive” in each case.

Source of the values: PubChem BioAssay (NCATS).
